This is an account of results in PubChem BioAssay AID1362 (SRMLSC, 2008).

The campaign covered roughly 190,000 compounds. About 4,000 (2.1%) were called active. Cut-off read from the data, not from the text of the source: active = inhibition above about 58%; inactive = the rest, inconclusive results apart; tested in S. cerevisiae. The sample as a whole holds a higher share of actives than the screen did.

As a reminder, the inhibition is the relative decrease from the control value, in per cent.

The nature of the test: growth inhibition of WT strain, primary screen, mitochondrial fusion inhibitor project, WT and mutant strains, chemical genetic (AID 1362). The note with it: mitochondrial fusion phenotypic screen, at 10 µM.
[1] abbreviates: WT strain, growth inhibition, stronger effect = higher value.

Turning to `COc1ccc(Cl)cc1NC(=O)CN(C)Cc1ccc(OC)c(OC)c1`, the inhibition was 13.3% (inactive) under setting [1] and 10.6% (mutant strain inhibition).
Take `Fc1ccc(N2CCN(Cc3cnc(Oc4ccc(Br)cc4)s3)CC2)cc1`: the inhibition reads like this: under setting [1], 59% (active); (mutant strain inhibition) 34%.
`C/C(=N/Nc1ccc(Cl)cc1)c1cnnc(-c2ccccc2)n1`: the inhibition by setting is: under setting [1], 9.51% (inactive); (mutant strain inhibition) 20.8%.
With `O=C(CN1CCN(S(=O)(=O)c2ccc(Cl)s2)CC1)NCc1ccc(Cl)cc1`, the inhibition is, setting by setting: under setting [1], 61.7% (active); (mutant strain inhibition) -2.81%.
As for `O=c1c(-c2ccc3c(c2)OCCO3)c(C(F)(F)F)oc2cc(O)cc(O)c12`, the inhibition by setting is: under setting [1], 70.7% (active); (mutant strain inhibition) 42.8%.
For the compound `Cc1ccc(Cl)c(NC(=O)CN2CCN(C=O)CC2)c1`, the inhibition runs as follows: under setting [1], -7.62% (inactive); (mutant strain inhibition) 12.5%.
For `CCCCCC(=O)Nc1ccc(C(=O)N/N=C/c2ccc([N+](=O)[O-])cc2)cc1` the same measures were -17% (inactive) and 15.9%.
For `O=C(Nc1ccon1)c1sc2ccccc2c1Cl`, in that order: 3.3% (inactive) and 0.77%.
For the compound `CCNC(=S)Nc1cccc(Cl)c1C`, the inhibition is 12.8% (inactive) under setting [1] and 23.6% (mutant strain inhibition).
As for `CCOC(=O)C1CCN(c2ncnc3c2c(-c2ccccc2)cn3-c2ccc(C)cc2)CC1`, the inhibition under setting [1] is 14.7% (inactive) and the inhibition (mutant strain inhibition) came to 15.5%.
For `Cc1nnsc1C(=O)N/N=C/c1cccc(C(F)(F)F)c1`, in that order: 36.2% (inactive) and 7.39%.
For `C/C(=N\NC(=S)NCc1ccccc1)C1CCCCC1`, in that order: 47.2% (inactive) and 53.3%.
With `COc1ccc(NC(=O)CCNS(=O)(=O)c2ccc3c(c2)c(=O)n(C)c(=O)n3C)cc1OC`, the inhibition is, setting by setting: under setting [1], -9.99% (inactive); (mutant strain inhibition) 2.95%.
For `CCOC(=O)c1ccc[n+](CC(=O)Nc2ccccc2OC(F)F)c1` the same measures were -21.9% (inactive) and -5.87%.
For `COc1cccc(/C=N/Nc2cc(C)nc(-c3ccccc3O)n2)c1O`, the inhibition reads like this: under setting [1], 51.6% (inactive); (mutant strain inhibition) 48.3%.
For `Cc1nc(N2CCC(C)CC2)c2c(C)c(C(=O)Nc3cc(F)ccc3C)sc2n1`, in that order: 64% (active) and -25.2%.
As for `O=[N+]([O-])c1ccccc1N/N=C1\CCc2ccccc21`, the inhibition reads like this: under setting [1], -0.84% (inactive); (mutant strain inhibition) 3.81%.
For `Cc1nc(-c2ccc(Cl)cc2)sc1C(=O)CBr` the same measures were 29.8% (inactive) and 16%.
For `CC(=O)N(CCCN(C)C)c1nc2ccc(C)cc2s1` the same measures were -12.7% (inactive) and -0.04%.
For `Cc1ccc(-n2nc3c(c2NC(=O)c2ccc4c(c2)OCO4)CSC3)c(C)c1`, in that order: 84% (active) and 3.65%.
With `O=C(CN1C(=O)/C(=C\c2ccc(C(F)(F)F)cc2)Sc2ccccc21)NCc1ccco1`, the inhibition by setting is: under setting [1], 49% (inactive); (mutant strain inhibition) 3.15%.
Consider `Cc1ccc2nc(C)cc(N/N=C/c3ccc(F)cc3)c2c1`, for which the inhibition by setting is: under setting [1], 6.16% (inactive); (mutant strain inhibition) 21%.
In the case of `O=C(CSc1nnc(-c2cccs2)n1-c1ccccc1)N1CCN(C(=O)c2ccco2)CC1`, the inhibition reads like this: under setting [1], -17.6% (inactive); (mutant strain inhibition) -21.2%.
For `CCn1cc(C(=O)NCCCN2CCCCCC2)c(=O)c2cc(S(=O)(=O)N3CCc4ccccc4C3)ccc21` the same measures were 4.36% (inactive) and -2.13%.
Take `COCCNc1nc(-n2nc(C)cc2C)nc2sc3c(c12)CCCC3`: the inhibition reads like this: under setting [1], 18.8% (inactive); (mutant strain inhibition) 0%.
Take `CO/N=C/c1ccc(N2CCN(C(=O)c3cccc(Cl)c3)CC2)c([N+](=O)[O-])c1`: the inhibition by setting is: under setting [1], 36.5% (inactive); (mutant strain inhibition) 22.2%.
With `CCOc1c(Cl)cc(/C=N/O)cc1OC`, the inhibition runs as follows: under setting [1], -6.94% (inactive); (mutant strain inhibition) -20.7%.
For `O=C(N/N=C/C=C/c1ccco1)c1cccs1`, in that order: -12.2% (inactive) and -0.62%.
For `COc1ccc(C2CC(c3cccs3)=NN2C(=O)CSc2nncs2)cc1OC` (centres undefined) the same measures were -1.36% (inactive) and -8.65%.
For `CCCCc1cc2c(s1)CCCC/C2=N/O` the same measures were 63.2% (active) and 6.26%.
As to `CCn1c(SCC(=O)Nc2cc(C)c(Cl)cc2OC)nnc1-c1ccco1`, the inhibition is 23% (inactive) under setting [1] and 32.2% (mutant strain inhibition).
As for `CCN(C(=O)CN1CCN(Cc2ccccc2)CC1)c1c(N)n(Cc2ccccc2)c(=O)[nH]c1=O`, the inhibition runs as follows: under setting [1], -4.65% (inactive); (mutant strain inhibition) 11.9%.
`Cc1nc(C)c(C(=O)N(c2ccc(C)c(C)c2)C(C(=O)NCc2ccco2)c2ccccc2)s1` (centres undefined): the inhibition is, setting by setting: under setting [1], 16.8% (inactive); (mutant strain inhibition) 9.51%.
`CC1=NN(c2cccc(Cl)c2)C(=O)C12CC(C)=C(C)CS2` (centres undefined): the inhibition was 71.2% (active) under setting [1] and 49.2% (mutant strain inhibition).
On to `CCOC(=O)Cc1csc(NC(=O)CSc2nc(C)cc(=O)[nH]2)n1`, for which the inhibition reads like this: under setting [1], 15.9% (inactive); (mutant strain inhibition) 18.4%.
As to `OC(COc1ccccc1)Cn1cc(Br)cn1` (centres undefined), the inhibition is 5.35% (inactive) under setting [1] and -3.45% (mutant strain inhibition).
For `CCCCCCCCc1c(O)nc(-n2[nH]c(C)c(CCO)c2=O)[nH]c1=O`, in that order: -1.35% (inactive) and -2.06%.
For the compound `CN(c1ccccc1)S(=O)(=O)c1cc(C(=O)OCC(=O)N2CCN(C(=O)c3ccco3)CC2)ccc1Cl`, the inhibition is, setting by setting: under setting [1], -22.5% (inactive); (mutant strain inhibition) 9.01%.
For `O=C(Nc1ncccn1)c1cccs1`, in that order: 71.2% (active) and 28.9%.
For `COc1ccc(OC)c(C(=O)c2ccc(C(=O)N3CCN(Cc4csc(C)n4)CC3)cc2)c1` the same measures were -23% (inactive) and 5.3%.
As to `CCC(=O)Nc1ccc2nc(C)n(Cc3ccccc3Cl)c(=O)c2c1`, the inhibition under setting [1] is 62.4% (active) and the inhibition (mutant strain inhibition) came out at 62.2%.
Regarding `COc1ccc(N(C(=O)c2cccnc2)S(=O)(=O)c2ccc3c(c2)n(C)c(=O)n3C)cc1`, the inhibition is -46.4% (inactive) under setting [1] and -32.1% (mutant strain inhibition).
